Source: PubChem BioAssay
Hits are enriched below; roughly 21% of the tested compounds scored in any of these assays.
Pf growth 48h: inhibits P. falciparum growth in the first generation, 48 h; P. falciparum luciferase growth in erythrocytes, 48 h; Potency, µM (highest dose often 28.7 µM), for the others: top-dose activity change, negative = inhibition, hits mostly inhibitors; 5.9% of 310,000 active; AID 504832; active means well fitted inhibition curve with a large enough effect; inconclusive means small, poorly fitted or top-dose-only effect, or another doubt; inactive means no such curve, though single readings can be large or run the other way; further: potency means the concentration at half of the fitted maximal effect; on the % scale 0 is the no-effect control and ±100 the full control effect
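Luciferase-expressing P. falciparum in infected erythrocytes (2% hematocrit, 0.1% parasitemia final) in RPMI 1640/0.5% Albumax were exposed to compound for 48 hours at 37 C, 5% CO2; growth read as luminescence.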
SARS PLP yeast: SARS-CoV PLP inhibition in yeast | Potency, µM (highest dose often 32.9 µM), for the others: at the top dose activity, positive = growth rescue, hits mostly activators | 0.19% of 330,000 active | S. cerevisiae expressing SARS-CoV PLpro, growth rescue | AID 485353; further: potency means the concentration at half of the fitted maximal effect; 0% is about no effect; nearly all actives have a fitted effect of over 55% in size
CHX counter: counter-screen for Shiga toxin inhibitors: cycloheximide protein synthesis inhibition; max response, %; 12% of 300,000 active; cell reporter, cycloheximide protein synthesis inhibition counterscreen; AID 2314; in the data active means max response mostly above about 13%, no sharp cut-off; inactive means mostly below about 14%; further: read at 38.3 µM for the half of the compounds with a filed dose; 0% is about no effect
NS1 function inh: blocks influenza NS1 protein function | Potency, µM (highest dose often 46.1 µM), for inactives: at the highest dose activity, positive = more growth | 0.4% of 270,000 active | AID 2326; further: potency means the concentration at half of the fitted maximal effect; actives are rising curves; nearly all actives have a fitted effect of over 50% in size
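Recovery from NS1-induced slow growth read by OD600 in budding yeast switched to galactose assay medium (pH 6.0, -URA) at 1:100 dilution. Compound 23 nl per well; the matching strain lacking NS1 serves as control.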
Pf growth 96h: P. falciparum growth inhibition at 96 hour, primary screen for plastid delayed-death inhibitors; P. falciparum luciferase reporter growth, 96 h; Potency, µM (series often up to 28.7 µM), for inactives: top-dose activity change, negative = inhibition, most hits filed as inhibitors; 6.9% of 320,000 active; AID 504834; active means well fitted inhibition curve with a large enough effect; inconclusive means small, poorly fitted or top-dose-only effect, or another doubt; inactive means no such curve, though single readings can be large or run the other way; further: potency means the concentration at half of the fitted maximal effect; on the % scale 0 is the no-effect control and ±100 the full control effect
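Two-generation exposure (96 h) targets delayed-death phenotype. Reporter parasites carrying integrated firefly luciferase, in red cells at 2% hematocrit and 0.05% parasitemia final, kept at 37 C, 5% CO2; luminescence loss indicates inhibition.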
Shiga inhibitor: Shiga toxin inhibition; inhibition, % at 38.7 µM; Vero cells, Shiga toxin protein synthesis inhibition reporter; AID 2315; 9.2% of 290,000 active; in the data active means inhibition mostly above about 28%, no sharp cut-off; inactive means mostly below about 43%; further: 0% is about no effect
The depositor's hits bear a star; i = inactive; u = inconclusive; x = no result given; ! = not active in a repeat. Unless noted, the call rests on the fitted dose curve.

SMILES | Pf growth 48h | SARS PLP yeast | CHX counter | NS1 function inh | Pf growth 96h | Shiga inhibitor
CCc1ccc(-c2cc3c(=O)n(CC(=O)NCCN4CCCCC4C)nc(C)n3n2)cc1 (stereo not given) | u | -25% | 8 | 9% | -13% | -9
C=CCN(CC=C)C(=O)COC(=O)c1ccc(Sc2ncn[nH]2)c([N+](=O)[O-])c1 | 4% | 4% | -2 | -1% | u | 28
COc1cccc(N=c2oc3ccccc3cc2-c2nc3ccccc3[nH]2)c1 | u | -2% | 38* | -60% | u | 63*
Cc1sc(NC(=O)c2ccc(Cl)s2)c(C(N)=O)c1C | 168% | -5% | 68* | 0% | x | 103*
Cc1sc(NC(=S)Nc2ccc(F)cc2)c(C(N)=O)c1C | 34% | -2% | -1 | 0% | 0% | 48
COC(=O)c1cc(S(=O)(=O)N2CCCCCC2)cn1C | 5% | -4% | -2 | -2% | 3% | -10
Cc1cc2cc3c(cc2nc1SCC(=O)N1CCN(C(=O)c2ccco2)CC1)OCO3 | 13µM* | 6% | -3 | -47% | u | -6
Cc1cc(C)cc(-c2nnc(SCC(=O)N3CCN(C(=O)c4ccco4)CC3)o2)c1 | u | 5% | -2 | 1% | 12µM* | 24
O=C(O)C1CN(C(=O)c2cccc(Br)c2)C1 | 65% | 1% | 6 | 1% | -17% | 2
CCOc1cccc(NC(=O)Cc2cccs2)c1 | 36% | 2% | 13 | -5% | 22% | 41*
CCCCN(Cc1ccccc1)S(=O)(=O)c1cc(Br)cc2c1N(C(C)=O)C(C)C2 (stereo not given) | 12µM* | -21% | -2 | -3% | x | -27
Cn1c(=O)c2c(O)c(C=Nc3ccc(F)cc3)c(=O)n(C)c2n(C)c1=O | 32% | 0% | 0 | 3% | 35% | -9
COc1ccc(NC(=O)C2CC(c3cccc(Br)c3)=NO2)cc1OC (stereo not given) | -1% | 2% | -1 | -1% | 10µM* | x
CCCCCCCC/C=C\CCCCCCCC(=O)N[C@H](CO)Cc1ccc(O)cc1 | x | x | 7 | x | x | -2
O=C(NNC(=O)c1nn(-c2ccc(F)cc2)ccc1=O)c1ccccc1Cl | 52% | 0% | -2 | 1% | 86% | -4
O=C(CCC(=O)Nc1ccc(F)cc1)N/N=C/c1ccccc1O | u | -6% | 24* | x | -52% | 73*
OCC[C@H]1C[C@H](O)[C@@H](O)[C@]2(OCc3ccccc32)O1 | u | 0% | x | x | 3% | x
COc1ccc([C@@H]2C[C@@H](c3ccccc3)Oc3cc(C)cc(C)c32)cc1 | u | -2% | -5 | -4% | u | 1
COc1cccc(C2=NOC(C(=O)Nc3ccc(OC)c(OC)c3)C2)c1 (stereo not given) | 0% | 3% | 17* | -70% | u | 7
COc1ccc(C2c3c(ncn(CCCN4CCOCC4)c3=N)Oc3ccc4ccccc4c32)cc1OC (stereo not given) | 4.1µM* | 1% | -1 | 2% | 1.9µM* | 9
O=C(Cc1cccs1)Nc1ccc(F)cc1 | 27% | -1% | 10.0* | 0% | u | 8
Cc1ccc(OCC(=O)NCCCNC(=O)c2ccc(C)nc2)cc1 | -9% | -3% | 1 | -8% | 1% | -13
CCCCn1c(N)c(N(CC)C(=O)CCc2ccccc2)c(=O)[nH]c1=O | 12% | 13% | -1 | 5% | 22% | -12
COc1ccc(OC)c(C2=NOC(C(=O)NCc3cccs3)C2)c1 (stereo not given) | 7% | 2% | -6 | x | 0.37µM* | 3
Cc1ccc(C(=O)C2CCN(CC(=O)Nc3nc(C)cs3)CC2)cc1 | 0% | 0% | -4 | -15% | 18% | -20
SMILES | Pf growth 48h | SARS PLP yeast | CHX counter | NS1 function inh | Pf growth 96h | Shiga inhibitor
O=C(c1ccncc1)N(c1ccc2oc3c(c2c1)CCCC3)S(=O)(=O)c1ccc(F)cc1 | 8% | -30% | -2 | 7% | 13% | 13
CCN(Cc1ccccc1)C(c1cc2cc(C)cc(C)c2[nH]c1=O)c1nnnn1CCOC (stereo not given) | u | 1% | -1 | -51% | 0% | 10
CC(CNC(=O)CCC(=O)N1CCOc2ccc(Cl)cc21)c1ccccc1 (stereo not given) | u | 1% | -2 | -12% | 13µM* | 4
O=C(N[C@@H](Cc1ccccc1)C(=O)N1CCC2(CC1)NCCc1[nH]cnc12)c1cccc(F)c1 | -5% | -4% | 7 | -20% | -4% | -4
O=C(COC(=O)C12CC3CC(CC(O)(C3)C1)C2)Nc1ccc(Br)cc1F | i | -6% | x | x | 371% | x
COc1cc(NC(=O)C2CC(c3c(F)cccc3Cl)=NO2)cc(OC)c1OC (stereo not given) | 9% | -3% | -3 | -20% | 16% | -7
CCn1cc(CCC(=O)NCCN2CCOCC2)c2ccccc21 | 39% | 0% | -2 | 2% | 30% | -13
O=C(COC(=O)C1=NN(c2ccccc2)C(=O)CC1)NCc1ccccc1Cl | -13% | 6% | x | x | 23% | x
O=C(Cc1n[nH]c(=O)[nH]c1=O)N/N=C/c1ccccc1O | 1.5µM* | 2% | 1 | -1% | 32% | 11
CC(=O)N1c2c(cc(Br)cc2S(=O)(=O)N2CCN(c3ccccc3F)CC2)CC1C (stereo not given) | u | -8% | -3 | 7% | 12µM* | -18
NCC12CC3CC(C1)CC(c1ccc(Br)cc1)(C3)C2 | 0% | -6% | -4 | -10% | 8% | -9
C/C(=N\NC(=O)c1c(-c2ccccc2Cl)noc1C)c1cccc(NC(=O)C(C)C)c1 | u | 15% | -2 | -16% | 8% | -2
Cc1cc(OC(=O)c2cc(Cl)ccc2Cl)c([N+](=O)[O-])c(=O)[nH]1 | 43% | 3% | -4 | 5% | 65% | -8
Cc1ccc(NC(=S)NNC(=O)c2ccco2)cc1 | 114% | -1% | 31* | 6% | 118% | 66*
Nc1nnn(CC(=O)N/N=C/C=C/c2ccccc2)n1 | 5% | 2% | 21* | 5% | 21% | 58*
Cc1sc(NC(=O)c2ccc(Br)s2)c(C(N)=O)c1C | 214% | -5% | 51* | -9% | x | 69*
Cc1nc2ccc(NC(=O)Cc3ccc(Br)cc3)cc2s1 | -12% | 0% | 2 | -3% | 15% | -8
COc1ccc(C2CC(O)(c3ccccc3)Oc3cc(OC)cc(OC)c32)cc1 (stereo not given) | u | -10% | 22*! | 28% | u | 25
COc1ccc(OC)c(C2=NOC(C(=O)Nc3cccnc3)C2)c1 (stereo not given) | 7% | 6% | -1 | -1% | 12µM* | 7
COc1ccc(C2CC(O)(c3ccccc3)Oc3c(C)ccc(C)c32)cc1 (stereo not given) | 9.3µM* | -6% | -2 | -94% | u | -3
